Screening data deposited in PubChem BioAssay by National Center for Advancing Translational Sciences (NCATS).
Hits are enriched below; roughly 2.2% of the tested compounds scored in any of these assays.
TDP-43 yeast inh: rescues yeast growth from TDP-43 toxicity | 410,000 compounds, 1.8% hits | TDP-43 expressing yeast growth rescue, BacTiter-Glo, 24 h | Potency, µM (series often up to 46.1 µM), for the others: at the highest dose growth rescue (activation), most hits filed as activators | AID 652104; also: % of control where 0% means no effect; nearly all actives have a fitted effect of over 50% in size
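Growth rescue of TDP-43-toxic yeast measured as ATP luminescence (BacTiter-Glo). Cells grown to mid-log in raffinose, induced in galactose at OD600=0.02, exposed to compound 24 hr at 30 deg C.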
Abeta yeast res: restores growth of yeast expressing A-beta42 peptide. yeast expressing A-beta42, growth rescue, OD600, 48 h; response scale: 0% DMSO, 100% iron-clioquinol control. Potency, µM (top dose mostly 46.1 µM), most hits filed as activators. 410,000 compounds, 0.063% hits. AID 1347071; also: nearly all actives have a fitted effect of over 55% in size
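Growth rescue measured by 600 nm absorbance after 48 h yeast culture at 30 C with compound. Values normalized between DMSO and an equimolar ferric chloride plus clioquinol control.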
Mito fusion yeast: blocks mitochondrial division or promotes mitochondrial fusion; 320,000 compounds, 0.23% hits; AID 485298; S. cerevisiae fusion-defective mutant growth rescue, CellTiterGlo 48 h; Potency, µM (doses to about 46.1 µM), for inactives: at the top dose growth rescue (activation), usual class: activators; also: % of control where 0% means no effect; nearly all actives have a fitted effect of over 45% in size
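Temperature-sensitive fusion-defective S. cerevisiae (e.g. fzo1-1, mgm1-5) were grown with compound in YPEG medium (3% ethanol, 3% glycerol) for 48 hours at 37C. Growth rescue was measured as viability by CellTiterGlo luminescence after 10 minutes at ambient.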
aSyn yeast inh: inhibitors of alpha-synuclein toxicity in yeast | Yeast expressing alpha-synuclein, growth rescue, BacTiter-Glo, 24 h | Potency, µM (top dose mostly 46.1 µM), for the others: at the top dose growth rescue (activation), usual class: activators | 370,000 compounds, 0.14% hits | AID 652106; also: % of control where 0% means no effect; nearly all actives have a fitted effect of over 65% in size
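Readout is rescue of growth in alpha-synuclein-expressing yeast, so inhibitors of toxicity appear as activators. Growth after 24 hr at 30 deg C in galactose medium is quantified by luminescence.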
FUS yeast rescue: FUS proteinopathy suppression in yeast; 390,000 compounds, 0.24% hits; Potency, µM (series often up to 76.6 µM), actives largely listed as activators; AID 1347120; S. cerevisiae FUS-expressing, growth rescue, OD600, 24 h;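 also: plate controls were DMSO vehicle for no effect and reference control for full effect; nearly all actives have a fitted effect of over 55% in size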
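Steps: raffinose overnight preculture; dilution to OD 0.005 in 2% galactose minimal medium; compound addition (concentration series); 24hr at 30C, 99% humidity; absorbance read at 600 nm.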
* hit, by the source's call; i = inactive; u = inconclusive; x = no result given; ! = not confirmed by another sample; [ ] = another dose, or the depositor's remark. Calls follow the shape of the dose curve; as a rule, active = well fitted curve in the direction sought with a large enough effect; inconclusive = small, poorly fitted or top-dose-only effect, or another doubt; inactive = no such curve, though single readings can be large; an effect the other way counts as inactive or inconclusive. Potency is read from the fitted curve at half-maximal effect.

SMILES	TDP-43 yeast inh	Abeta yeast res	Mito fusion yeast	aSyn yeast inh	FUS yeast rescue
Cc1cc(-c2cccc([N+](=O)[O-])c2)nc2ccccc12	11µM*	i	-3%	-2%	i
Cc1ccc(Cl)cc1-n1ncc2c(NCCCc3ccccc3)ncnc21	u	i	x	x	i
NNC(=O)c1cc2ccccc2[nH]1	x	i	-5%	-15%	i
Cc1ccc(SCc2nc(-c3ccccc3)no2)cc1	8%	i	-3%	-13%	i
O=C(CSc1nncs1)NCc1ccc2c(c1)OCO2	13µM*	i	-6%	-1%	i
Cc1ccc(CNc2ncnc3c2cnn3-c2ccccc2)cc1	20%	i	4%	x	i
Cc1nc(N2CCN(C(=O)c3ccco3)CC2)nc2c1C(=O)CC(C)C2 (stereo not given)	u	i	-3%	-1%	i
CC(C)c1nc(SCC(=O)N2CCCC2)c2c(=O)n(C)c(=O)n(C)c2n1	-26%	i	x	3.5µM*	i
CC1=CC2=NC(=O)/C(=C\c3cccn3CCOc3cc(C)ccc3C)C(=N)N2O1	16µM*	i	u	5%	i
Cc1ccc(Nc2c3c(nc4nc(-c5cccs5)nn24)CCCC3)cc1F	23%	i	x	x	i
O=C(COc1ccccc1)N(Cc1cccnc1)c1nc2c(F)cccc2s1	18µM*	i	x	x	i
O=C(Nc1ccc2c(c1)OCO2)C1Cc2c(-c3ccc4c(c3)OCO4)ccnc2O1 (stereo not given)	28µM*	i	x	6%	i
C[C@@]12C(=O)Nc3ccc(Br)cc3C(=O)N1[C@H]1c3cc(Br)ccc3OC[C@@H]1[C@@H]2c1ccccc1	-19%	i	13%	2%	i
CCOc1ccc(NC(=O)CCNC(=O)C2CCN(S(=O)(=O)c3ccccc3)CC2)cc1	2%	i	5%	-3%	i
COc1cc(S(=O)(=O)NCc2ccc3c(c2)OCO3)ccc1Cl	13µM*	i	4%	-10%	i
O=C(Nc1nnc(C2CC2)o1)c1ccc(S(=O)(=O)N2CCc3ccccc3C2)cc1	16µM*	i	-5%	18µM*	i
O=C(CCCOc1ccc(Cl)cc1Cl)N/N=C/c1ccccc1O	u	u	6%	22µM*	x
COc1cc(C)c(S(=O)(=O)NCc2ccc3c(c2)OCO3)cc1C	16µM*	i	1%	u	i
O=C(/C=C/c1ccccc1)Nc1cccnc1Cl	7.9µM*	i	-2%	-8%	i
O=C(NC(=S)Nc1ccccn1)c1ccccc1	11%	i	35µM*	24%	i
Cc1ccccc1CNC(=O)c1cnc2sc(N3CCC(C)CC3)nn2c1=O	-2%	i	x	x	i
CCOC(=O)c1c(-c2ccc(C)cc2)csc1NC(=O)c1cc(=O)c2cc(C)cc(C)c2o1	3%	i	x	x	i
O=[N+]([O-])c1ccc(O/N=[N+](\[O-])N2CCCCC2)c([N+](=O)[O-])c1	x	x	x	-81%	x
C/C(CCC12CC3CC(CC(C3)C1)C2)=N\NC(N)=S	19%	i	2%	-17%	i
CCOc1ccc(-n2cc(-c3ccccc3)c3c(NC4CCCC4)ncnc32)cc1	u	i	x	x	i
SMILES	TDP-43 yeast inh	Abeta yeast res	Mito fusion yeast	aSyn yeast inh	FUS yeast rescue
Cc1oc(-c2ccc(Cl)cc2)nc1CSc1nc2ncccc2[nH]1	6%	i	x	x	i
O=C1CC(c2ccc(O)cc2)Oc2cc(O)cc(O)c21 (stereo not given)	9%	i	-3%	2%	i
COc1ccc2nc3oc(C(=O)N4CCCCC4)cc3cc2c1	u	i	4%	-6%	i
CC(=O)Nc1ccc(NC(=O)COc2ccc(S(=O)(=O)N3CCCC3)cc2)cc1	-1%	i	6%	1%	i
C=CCSc1nnc2c(n1)[nH]c1c(C)cccc12	11µM*	i	4%	-30%	i
Cc1ccc(-n2c(SCC(=O)c3ccc(O)c(O)c3)nnc2-c2ccccc2)cc1	x	x	x	x	7.9µM*
CCCn1c(NC(=O)c2cccc(S(=O)(=O)N3CCCC3)c2)nc2ccccc21	22µM*	i	17%	1%	u
Brc1ccc(C2=Nn3c(nnc3-c3n[nH]c4c3CCC4)SC2)cc1	6%	i	16µM*	0%	i
CCCCCn1nnnc1C1(C)CCCC(=O)N1Cc1ccco1 (stereo not given)	x	x	x	x	i
CC1(C(=O)Nc2ccc3c(c2)OCCO3)CCN1C(=O)C1(c2ccc(Cl)cc2)CCC1 (stereo not given)	13%	i	x	13%	u
CC1=C(C(=O)Nc2ccccc2C)C(c2sccc2C)n2ncnc2N1 (stereo not given)	15%	i	x	1%	i
O=S(=O)(c1ccccc1Br)N1CCN(c2ncccn2)CC1	13µM*	i	5%	u	i
Cc1c(Cl)ccc2sc(N3CCN(C(=O)CS(=O)(=O)c4ccccc4)CC3)nc12	18µM*	13µM*	x	x	u
C=CCNc1nc(Cl)nc(Nc2ccc(OC)cc2)n1	6%	i	-2%	1%	i
COc1ccc(NCc2ccc([N+](=O)[O-])s2)cc1	u	i	12%	20%	i
Cc1ccc(CCNS(=O)(=O)c2ccc(C)cc2)cc1	16µM*	i	8%	x	i
O=C(NNc1nc2c(F)cccc2s1)c1ccc(F)cc1	10µM*	i	-2%	0%	i
CC(C#N)(CCc1ccccn1)CCc1ccccn1	-9%	i	x	-1%	i
Cc1cccc(Nc2ncnc3c2cnn3Cc2ccccc2)c1	16µM*	i	4%	1%	i
CCc1cc(Cn2nc(-c3ccccc3)cc2C(=O)NCCOC)on1	-2%	i	1%	1%	i
CCOC(=O)c1ccc(S(=O)(=O)Nc2cc(C(C)(C)C)no2)cc1	13µM*	i	3%	18%	i
C/C=C/C1=CC(=O)C[C@H](c2ccc(Cl)cc2)C1	13µM*	i	6%	4%	i
COC(=O)c1ccc(OC(=O)CS(=O)c2ccccc2[N+](=O)[O-])cc1 (stereo not given)	13µM*	i	1%	10%	i
CCCCn1nnnc1NCc1ccc(N2CCCC2)cc1	-1%	i	-5%	-3%	28µM*
CCOC(=O)c1c(C)oc2c1C(=O)c1ccccc1C2=O	3.2µM*	i	-4%	-4%	i
O=C(CCC1N=C2c3ccccc3N=C(SCc3ccccc3F)N2C1=O)NCc1ccc(F)cc1 (stereo not given)	16%	i	x	x	i
CC(=O)/C=C\c1ccc(OC(=O)c2cccnc2)cc1	20µM*	i	0%	9%	i
